# Sampled rows, rich in hits. Any-hit rate of the full collection: about 19%.
# HepG2 viability: qHTS for Inhibitors of TGF-b: Cytotox Counterscreen; HepG2 CAGA-GFP viability, ATP luminescence, 18 h; Potency, µM (series often up to 46.1 µM), for inactives: top-dose activity change, negative = cytotoxicity, actives largely listed as cytotoxic; actives 0.76% (n = 410,000); AID 588856, 2011; also: potency is read from the fitted curve at half-maximal effect
#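 HepG2 CAGA-GFP cells (1000/well, DMEM with 1% FBS) received compound, then TGF-beta at 500 pg/mL final, and were incubated 18 hours at 37 degrees C. Viability was read by CellTiter-Glo luminescence. Media-only wells were set as complete cell-killing and DMSO as no toxicity.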
# DT40 TDP1 no CPT: qHTS for Inhibitors of human tyrosyl-DNA phosphodiesterase 1 (TDP1): qHTS in cells in absence of CPT; Potency, µM (series often up to 46.2 µM), for the others: top-dose activity change, negative = growth inhibition, actives largely listed as inhibitors; AID 686978, 2013; actives 15% (n = 420,000); DT40 Tdp1-/- hTDP1 cells, no CPT, ATP luminescence, 48 h; also: potency is read from the fitted curve at half-maximal effect; % is scaled to controls: 0 for no effect and ±100 for the full control effect; nearly all actives have a fitted effect of over 55% in size
#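 Cells were dispensed at 400 per well, compounds added by pin tool, plates incubated ≥48 hr at 37 °C, then CellTiter-Glo added for 30 min at room temperature before luminescence reading. Line: DT40 Tdp1-/- complemented with hTDP1; camptothecin omitted.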
# TDP1 cell CPT: qHTS for Inhibitors of human tyrosyl-DNA phosphodiesterase 1 (TDP1): qHTS in cells in presence of CPT | chicken DT40 Tdp1-/-;hTDP1 cells + 20 nM CPT, ATP luminescence, 48 h | Potency, µM (series often up to 46.2 µM), without a hit: at the highest dose activity change, negative = growth inhibition, actives largely listed as inhibitors | actives 12% (n = 420,000) | AID 686979, 2013; also: potency is read from the fitted curve at half-maximal effect; % is scaled to controls: 0 for no effect and ±100 for the full control effect; nearly all actives have a fitted effect of over 55% in size
#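 Chicken DT40 Tdp1-/- cells complemented with human TDP1, 400 cells/well, exposed to compounds plus 20 nM camptothecin for at least 48 h at 37 C; viability read as ATP content by CellTiter-Glo luminescence.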
# S-ASM inh: Inhibitors of Secretory Acid Sphingomyelinase (S-ASM): qHTS; Potency, µM (top dose mostly 57.5 µM), for inactives: at the highest dose activity change, negative = inhibition, usual class: inhibitors; placental ASM, HMU-PC fluorogenic substrate, 60 min; actives 0.006% (n = 340,000); also: potency is read from the fitted curve at half-maximal effect
# Target sequence (P17405 47-631 limits assumed): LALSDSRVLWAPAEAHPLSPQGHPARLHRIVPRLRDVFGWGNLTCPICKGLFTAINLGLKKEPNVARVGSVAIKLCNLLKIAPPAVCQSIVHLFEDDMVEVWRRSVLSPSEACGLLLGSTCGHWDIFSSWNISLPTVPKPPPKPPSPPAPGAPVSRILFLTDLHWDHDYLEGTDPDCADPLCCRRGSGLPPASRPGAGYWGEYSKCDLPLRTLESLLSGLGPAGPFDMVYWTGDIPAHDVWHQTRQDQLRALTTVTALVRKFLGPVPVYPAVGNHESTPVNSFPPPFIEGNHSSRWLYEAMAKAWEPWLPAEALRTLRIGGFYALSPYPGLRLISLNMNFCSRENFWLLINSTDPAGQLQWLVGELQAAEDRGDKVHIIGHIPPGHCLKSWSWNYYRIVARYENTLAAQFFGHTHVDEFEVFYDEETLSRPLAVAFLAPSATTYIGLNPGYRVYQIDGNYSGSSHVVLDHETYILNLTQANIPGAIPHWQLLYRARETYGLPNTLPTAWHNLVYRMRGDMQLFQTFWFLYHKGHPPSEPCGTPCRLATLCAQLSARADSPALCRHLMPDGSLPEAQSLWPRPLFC
#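 Fluorogenic HMU-PC substrate (9 uM final) is turned over by placental ASM in 60 min at 37 C after a 10 min compound preincubation. Reaction ended by alkaline stop (pH 10), with fluorescence read at 386/447 nm.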
# IL-1B inflam inh: qHTS for Inhibitors of Inflammasome Signaling: IL-1-beta AlphaLISA Primary Screen; THP-1 LPS/ATP IL-1B secretion, AlphaLISA, 16 h; stronger effect = lower value; activity change, % at 57.5 µM; actives 4.7% (n = 360,000); AID 743279, 2014; in the data active = activity change below about -50%; inconclusive = mostly about -30% to -49%; also: % is scaled to controls: 0 for no effect and ±100 for the full control effect
#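 THP-1 cells pretreated 1 hr with compounds (up to 57.5 uM final), then stimulated with LPS (250 ng/mL final) plus ATP (1.25 mM final); secreted IL-1B measured by AlphaLISA after 16 hr, decreased signal indicating inhibition.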
# TGFb SMAD3 inh: qHTS for Inhibitors of TGF-b; HepG2 CAGA-GFP TGF-b/SMAD3 reporter, GFP fluorescence, 18 h; TGF-beta stimulated, 500 pg/mL final; actives 1.2% (n = 410,000); Potency, µM (highest dose often 46.1 µM), for inactives: at the top dose activity, negative = inhibition, hits mostly inhibitors; also: potency is read from the fitted curve at half-maximal effect; % is scaled to controls: 0 for no effect and ±100 for the full control effect; nearly all actives have a fitted effect of over 65% in size
#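 Cell-based qHTS in HEPG2 carrying a CAGA-GFP Smad reporter; compounds added before 500 pg/mL final TGF-beta, 18 h incubation at 37 degrees C, GFP fluorescence quantified per cell by imaging cytometry.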
# Numbers without * were called inactive; ? = inconclusive; nt = not tested or not shown; ! = a repeat was not active; [ ] = remark or other dose. Unless noted, calls follow the shape of the dose curve; as a rule, active = well fitted curve in the direction sought with a large enough effect; inconclusive = small, poorly fitted or top-dose-only effect, or another doubt; inactive = no such curve, though single readings can be large; an effect the other way counts as inactive or inconclusive.
SMILES,HepG2 viability,DT40 TDP1 no CPT,TDP1 cell CPT,S-ASM inh,IL-1B inflam inh,TGFb SMAD3 inh
COc1ccc(Nc2nc(C(=O)NCc3ccco3)cs2)cc1,-42.6%,?,23.1µM*,-2.7%,-3.6,?
CCOC(=O)c1c(C)[nH]c(C)c1S(=O)(=O)NCC1CCN(Cc2cccc(F)c2)CC1,13.1%,-20.8%,-2.9%,-1.3%,-5.1,17.9%
Cc1ccc(C2Nc3ccccc3C(=O)N2Cc2ccco2)cc1 (stereo not given),-11.5%,?,18.4µM*,156.2%,-11.9,?
CCN(CC(=O)Nc1cccc(C(C)=O)c1)S(=O)(=O)c1ccc(OC)cc1,-30.4%,?,1.6%,2.1%,3.9,7.6%
COc1ccc(C(=O)/C=C/c2ccc(F)cc2)c(OC(=O)c2ccc([N+](=O)[O-])cc2)c1,-89.3%,20.6µM*,?,-5.8%,-94.2*,?
O=C(Nn1cnnc1)c1ccc(OC(F)(F)C(F)C(F)(F)F)cc1 (stereo not given),-3.9%,12.6%,-12.4%,-2.1%,-3.2,8.3%
CCC(=O)N1c2ccccc2C(C)(c2ccccc2)CC1(C)C (stereo not given),-0.9%,-28.4%,-15.8%,nt,nt,-1.5%
CCC1CSC(Nc2ccc(C(=O)/C=C/c3ccc(Br)cc3)cc2)=N1 (stereo not given),-57.3%,?,?,?,-92.9*,15.8µM*
CN(C(=O)c1cccc(NC(=O)Cc2ccc(NC(=O)C3CCCN(C(=O)C4CCC4)C3)cc2)c1)C1CC1 (stereo not given),-17.4%,?,?,8.5%,16.4,-1.0%
Cc1ccc(SC[C@H](c2ccccc2)N2CCN(CC(C)C)CCC2=O)cc1,0.8%,11.6µM*,16.4µM*,5.6%,-5.7,-2.0%
Cc1noc(C)c1S(=O)(=O)Nc1ccc(C(=O)N2CCN(c3ccc(Cl)cc3)CC2)cc1,-25.2%,16.4µM*,?,-26.2%,-4.3,-18.6%
CCCN1CCC(=O)N(CCSc2ccc(C)cc2)CC1,-33.6%,?,?,-0.7%,10.1,-8.2%
O=C(C(O)c1ccc(Br)cc1)N1CCC(Nc2ccc3[nH]ncc3c2)CC1 (stereo not given),-4.3%,-25.7%,-26.4%,nt,-29.1,-1.4%
CCOC(=O)c1c(S(=O)(=O)NCC(=O)Nc2ccc(F)cc2F)c(C)n(C)c1C,-7.1%,14.3%,-13.6%,3.0%,-13.2,-3.1%
Cc1ccccc1N(CC(=O)NC1CCCC1)C(=O)c1oc(C(C)(C)C)cc1C,-39.0%,14.1µM*,16.4µM*,-4.8%,?,-4.8%
COc1ccccc1NC(=O)Cn1c(SCC(=O)Nc2ccc(F)cc2)nc2ccccc21,-0.2%,?,?,nt,nt,-7.6%
O=C(/C=C/NCc1cccnc1)c1ccc(Br)cc1,0.9%,10.4%,1.9%,1.2%,-18.8,3.2%
O=C(O)c1cccc2c1/C(=N/Nc1ccc([N+](=O)[O-])cc1[N+](=O)[O-])c1ccccc1-2,-0.8%,-8.4%,-15.3%,6.0%,10.1,-6.2%
CCOc1ccc(-n2c(C)cc(/C=N/N(C)C)c2C)cc1,-14.2%,7.31µM*,9.2µM*,-3.8%,27.5,-19.1%
CCOc1ccc(NC(=S)/C(=C(\[O-])c2ccc(C)c([N+](=O)[O-])c2)[n+]2ccccc2)cc1,0.5%,14.6µM*,?,11.7%,13.0,-3.4%
O=C(O)C1CC2CCC1CC2 (stereo not given),6.3%,-9.2%,1.0%,-2.9%,29.7,-4.3%
CC1CCN(C(=O)CSc2ccc(-c3ccccc3)nn2)CC1,-17.1%,-20.9%,-11.5%,-4.0%,-17.4,?
O=C(NCC1COc2ccccc2O1)c1ccc(Br)s1 (stereo not given),-14.8%,?,-5.9%,-6.0%,-71.8*,-1.1%
CCn1c(/C=C/c2ccc(O)cc2)nc2ccccc2c1=O,-29.2%,25.9µM*,?,-2.8%,-95.6*,0.0%
CCC(NC(=S)NCc1ccc(F)cc1)c1ccc(C(C)C)cc1 (stereo not given),-39.0%,?,?,-1.7%,-9.9,?
SMILES,HepG2 viability,DT40 TDP1 no CPT,TDP1 cell CPT,S-ASM inh,IL-1B inflam inh,TGFb SMAD3 inh
O=C(COC(=O)c1cnccn1)NCc1ccc(Cl)cc1,-3.0%,5.4%,15.5%,-5.7%,-2.9,-7.3%
N#C/C(=C\c1cccnc1)c1ccccc1[N+](=O)[O-],3.5%,?,-3.5%,3.2%,-91.8*,?
O=C(NCc1cccnc1)c1cc(C2CCCCN2C(=O)c2ccc3c(c2)CCO3)on1 (stereo not given),-5.3%,-18.4%,?,nt,-9.3,4.3%
O=C(COc1ccc(S(=O)(=O)N2CCCC2)cc1)NCC1CCCO1 (stereo not given),11.4%,0.2%,25.2%,-1.3%,6.7,1.1%
CC(=O)c1ccc(C(=O)N2CCc3c(cnc(C)c3CNC(=O)c3ccc4c(c3)OCO4)C2)s1,nt,-28.8%,1.3%[9.04 µM],nt,nt,nt
CCN1/C(=N\N)c2cccc3cccc1c23,-29.9%,20.6µM*,?,76.9%,3.7,8.4%
CO[C@H]1C[C@H](O[C@H]2[C@H](C)[C@@H](O[C@@H]3O[C@H](C)C[C@H](N(C)C)[C@H]3O)[C@@H](C)C[C@]3(CO3)C(=O)[C@H](C)[C@@H](O)[C@@H](C)[C@@H](C)OC(=O)[C@@H]2C)O[C@@H](C)[C@@H]1O,nt,3.7%[21.1 µM],-22.6%[21.1 µM],nt,nt,nt
NS(=O)(=O)c1ccc(CCNC(=O)CCCn2ncn3c(cc4occc43)c2=O)cc1,3.2%,20.2%,12.0%,1.6%,15.6,-2.4%
C[C@H](CO)N1C[C@H](C)[C@@H](CN(C)S(=O)(=O)c2cccc(C#N)c2)OCc2cnnn2CCCC1=O,-12.9%,5.2%,-16.7%,nt,-0.6,17.9%
O=C(Nc1nc(-c2ccccc2)cs1)c1ccc2c(c1)S(=O)(=O)c1ccccc1C2=O,-9.1%,?,?,-10.1%,4.8,-3.8%
Cc1cccc(-n2c3nc(=O)[nH]c(=O)c-3cc3ccc(Cl)cc32)c1C,-4.0%,8.2µM*,?,nt,nt,4.9%
O=C(NCc1nnc(SCC(=O)N2CCN(c3ccccc3)CC2)o1)c1ccc(F)cc1,9.0%,20.6µM*,?,-3.1%,50.6,3.9%
O=C(COC(=O)c1cc(S(=O)(=O)N2CCOCC2)c(Cl)cc1Cl)NC1CC1,-2.6%,2.5%,2.7%,4.3%,-96.7*,-17.7%
